Counter-ions that a name gives are not always drawn. ± gives the standard deviation of the averaged measurements.
The molecules below were run on A549 (assay: relative viability (normalised to negative control = 1, bortezomib = 0) (fraction); higher = less cytotoxic). Conditions: inflammatory serum-free RHB-A with cytokines + LPS; 5 d + 24 h CellTiter-Blue; compound 300 nM; GSK126 pretreatment: none (vehicle).
In the case of Cc1cccc(-c2[nH]c(C(C)(C)C)nc2-c2ccc3nccnc3c2)n1, the relative viability is reported as 0.887 ± 0.067.
With CC(C)c1cnn2c(NCc3ccccc3)cc(NCCCCCCN)nc12 [BS-181 hydrochloride] the relative viability was 0.895 ± 0.049.
With CCc1c2c(nc3ccc(OC(=O)N4CCC(N5CCCCC5)CC4)cc13)-c1cc3c(c(=O)n1C2)COC(=O)[C@]3(O)CC [Irinotecan HCl; Irinotecan hydrochloride] the relative viability was 0.917 ± 0.031.
CN1CCN(CCOc2cc(OC3CCOCC3)c3c(Nc4c(Cl)ccc5c4OCO5)ncnc3c2)CC1 [AZD0530(Saracatinib)] showed a relative viability of 0.914 ± 0.038.
In the case of Cc1cc(C(C)Nc2ccccc2)c2nc(N3CCOCC3)cc(=O)n2c1 (centres undefined), the relative viability is reported as 0.8 ± 0.1.
Molecule OCCn1cc(-c2ccc3c(c2)CC/C3=N\O)c(-c2ccncc2)n1 has a relative viability of 1.14 ± 0.16.
Molecule CCN(CCO)CCCOc1ccc2c(Nc3cc(CC(=O)Nc4cccc(F)c4)[nH]n3)ncnc2c1 [AZD1152-HQPA(Barasertib)] has a relative viability of 0.696 ± 0.037.
COc1ccc(S(=O)(=O)N(C(C)=O)c2ccccc2/C=C/c2cc[n+]([O-])cc2)cc1 was tested, and the relative viability was 0.623 ± 0.056.
C#Cc1cccc(Nc2ncnc3cc(OCCOC)c(OCCOC)cc23)c1 was tested, and the relative viability was 0.494 ± 0.031.
Work on CCCNC(=O)Nc1ccc(Oc2ncnc3cc(OC)c(OC)cc23)cc1Cl yielded a relative viability of 0.895 ± 0.087.
With CC(C)C[C@H](NC(=O)[C@H](CCc1ccccc1)NC(=O)CN1CCOCC1)C(=O)N[C@@H](Cc1ccccc1)C(=O)N[C@@H](CC(C)C)C(=O)[C@@]1(C)CO1 [Carfilzomib] the relative viability was -0.00499 ± 0.0011.
CNNCc1ccc(C(=O)NC(C)C)cc1 [Procarbazine hydrochloride; Procarbazine] was tested, and the relative viability was 0.967 ± 0.06.
COC(=O)Nc1ccc(-c2nc(N3CCOCC3)c3cnn(C4CCN(C(=O)OC)CC4)c3n2)cc1 showed a relative viability of 0.588 ± 0.04.
Work on Cn1c(Nc2ccc(C(F)(F)F)cc2)nc2cc(Oc3ccnc(-c4ncc(C(F)(F)F)[nH]4)c3)ccc21 yielded a relative viability of 0.347 ± 0.037.
Work on COc1cc(N2CCC(N3CCN(C)CC3)CC2)ccc1Nc1ncc(Cl)c(Nc2ccccc2S(=O)(=O)C(C)C)n1 yielded a relative viability of 0.259 ± 0.028.
In the case of O=C1CCC(N2C(=O)c3ccccc3C2=O)C(=O)N1 (centres undefined), the relative viability is reported as 0.87 ± 0.034.
Molecule Cc1ccc([N+](=O)[O-])cc1S(=O)(=O)N(C)/N=C/c1cnc2ccc(Br)cn12 [PIK-75 Hydrochloride] has a relative viability of -0.00104 ± 0.0047.
CS(=O)(=O)N1CCN(Cc2cc3nc(-c4cccc5[nH]ncc45)nc(N4CCOCC4)c3s2)CC1 gave a relative viability of 0.411 ± 0.017.
Molecule Cn1cnc2c(F)c(Nc3ccc(Br)cc3Cl)c(C(=O)NOCCO)cc21 [AZD6244(Selumetinib)] has a relative viability of 0.34 ± 0.022.
With O=C1NC(=O)/C(=C\c2ccc3nccnc3c2)S1 the relative viability was 0.946 ± 0.17.
C=CC(=O)Nc1cccc(Sc2nc(Nc3ccc(N4CCN(C)CC4)cc3)ncc2Cl)c1 gave a relative viability of 0.477 ± 0.083.
With Cc1ccc(C(=O)Nc2cccc(C(F)(F)F)c2)cc1Nc1nc(-c2cccnc2)nc2c1cnn2C the relative viability was 1.06 ± 0.15.
For CC(=O)Nc1cccc(-n2c(=O)n(C3CC3)c(=O)c3c(Nc4ccc(I)cc4F)n(C)c(=O)c(C)c32)c1, the relative viability was 0.0354 ± 0.0045.
C[C@@H]1CN(CC(=O)Nc2ccc3c(c2)Cc2cccc(-c4cc(=O)cc(N5CCOCC5)o4)c2S3)C[C@H](C)O1 gave a relative viability of 0.943 ± 0.024.
